Experimental data published in the supplement of paper PMC10849652.
Targets with a hit are over-represented here; the source holds about 8,800 in all. About 0.5% of all pairs of compound and target were hits.

Legend:
Assay in all cases: log2 fold change, soluble protein after heating vs DMSO (PISA); higher = thermal stabilisation; K562 lysate, 10 uM; active = over 0.2 and 3.5 SD of the protein, either way, in both replicates (recomputed)
[1] = compound: CN1CC[C@H](c2c(O)cc(O)c3c(=O)cc(-c4ccccc4Cl)oc23)[C@H](O)C1 [alvocidib]
Summary of the method: (§1)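 Values give the log-two fold change in thermal stability against solvent controls, from duplicates. Crude K562 extract at 1 mg/mL protein, made by dounce homogenisation in PBS pH 7.4 with 1 mM MgCl2, was treated with 10 μM compound for 30 min. After 3 min heating across 48°C-58°C, aliquots were pooled, adjusted to 0.5% NP-40 at 4°C and centrifuged at 21,000xg for 90 min. The supernatant was measured by TMTpro 16plex LC-MS/MS with channel sums equalised.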

[2] = compound: CN1CCc2c(c3ccccc3n2Cc2ccc(C(=O)NO)cc2)C1 [Tubastatin A]
Summary of the method: as §1

[3] = compound: CNC(=O)C1=CC=CC=C1NC2=NC(=NC=C2Cl)NC3=C(C=C(C=C3)N4CCOCC4)OC
Summary of the method: as §1

[4] = compound: CNC(=O)c1ccc(Nc2ncc(C(F)(F)F)c(NCc3nccnc3N(C)S(C)(=O)=O)n2)cc1 [defactinib]
Summary of the method: as §1

[5] = compound: CNc1nc(-c2ccc3c(N)n[nH]c3c2)cc(N2C[C@@H](C(=O)NC3CCCCC3)CC[C@H]2C)n1
Summary of the method: as §1

[6] = compound: COC(=O)N[C@@H](C)CNc1nccc(-c2cn(C(C)C)nc2-c2cc(Cl)cc(NS(C)(=O)=O)c2F)n1 [encorafenib]
Summary of the method: as §1

[7] = compound: COC(=O)[C@H](CCSC)NC(=O)C1=C(C=C(C=C1)NC[C@H](CS)N)C2=CC=CC=C2
Summary of the method: as §1

[8] = compound: COc1cc(Nc2ncc3c(n2)-c2ccc(Cl)cc2C(c2c(F)cccc2OC)=NC3)ccc1C(=O)O [alisertib]
Summary of the method: as §1

[9] = compound: COc1cc2nc(-c3cc(F)ccc3O)nc(N[C@@H]3CNC[C@H]3C(C)(C)O)c2cc1OC
Summary of the method: as §1

[10] = compound: COc1cc2ncnc(Nc3ccc(F)c(Cl)c3)c2cc1OCCCN1CCOCC1 [gefitinib]
Summary of the method: as §1

[11] = compound: CS(=O)(=O)CCNCc1ccc(-c2ccc3ncnc(Nc4ccc(OCc5cccc(F)c5)c(Cl)c4)c3c2)o1 [lapatinib]
Summary of the method: as §1

[12] = compound: CS(=O)(=O)N1CCN(Cc2cc3nc(-c4cccc5[nH]ncc45)nc(N4CCOCC4)c3s2)CC1 [pictilisib]
Summary of the method: as §1

[13] = compound: C[C@@H](Oc1cc(-c2cnn(C3CCNCC3)c2)cnc1N)c1c(Cl)ccc(F)c1Cl [crizotinib]
Summary of the method: as §1

[14] = compound: C[C@H](C1=CC=C(C=C1)C(=O)NC2=C3C=CNC3=NC=C2)N
Summary of the method: as §1

[15] = compound: C[C@H](Nc1ncnc2nc[nH]c12)c1cc2cccc(Cl)c2c(=O)n1-c1ccccc1 [duvelisib]
Summary of the method: as §1

[16] = compound: Cc1cc(Nc2cc(CN3CCOCC3)c3nc(C)c(Cc4ccc(Cl)cc4F)n3n2)n[nH]1 [gandotinib]
Summary of the method: as §1

[17] = compound: Cc1cc(Nc2cc(N3CCN(C)CC3)nc(Sc3ccc(NC(=O)C4CC4)cc3)n2)n[nH]1 [tozasertib]
Summary of the method: as §1

[18] = compound: Cc1ccc(-n2nc(C(C)(C)C)cc2NC(=O)Nc2ccc(OCCN3CCOCC3)c3ccccc23)cc1 [doramapimod]
Summary of the method: as §1

[19] = compound: Cc1ccc(NC(=O)c2ccc(CN3CC[C@H](N(C)C)C3)c(C(F)(F)F)c2)cc1Nc1nccc(-c2cncnc2)n1 [bafetinib]
Summary of the method: as §1

[20] = compound: Cc1cccc(CC(=O)N2CCc3c2ccc(-c2cn(C)c4ncnc(N)c24)c3F)n1
Summary of the method: as §1

Measured: log2 fold change

DIAPH1 (UniProt O60610)
Chain of UniProt O60610 (O60610 whole entry, looked up): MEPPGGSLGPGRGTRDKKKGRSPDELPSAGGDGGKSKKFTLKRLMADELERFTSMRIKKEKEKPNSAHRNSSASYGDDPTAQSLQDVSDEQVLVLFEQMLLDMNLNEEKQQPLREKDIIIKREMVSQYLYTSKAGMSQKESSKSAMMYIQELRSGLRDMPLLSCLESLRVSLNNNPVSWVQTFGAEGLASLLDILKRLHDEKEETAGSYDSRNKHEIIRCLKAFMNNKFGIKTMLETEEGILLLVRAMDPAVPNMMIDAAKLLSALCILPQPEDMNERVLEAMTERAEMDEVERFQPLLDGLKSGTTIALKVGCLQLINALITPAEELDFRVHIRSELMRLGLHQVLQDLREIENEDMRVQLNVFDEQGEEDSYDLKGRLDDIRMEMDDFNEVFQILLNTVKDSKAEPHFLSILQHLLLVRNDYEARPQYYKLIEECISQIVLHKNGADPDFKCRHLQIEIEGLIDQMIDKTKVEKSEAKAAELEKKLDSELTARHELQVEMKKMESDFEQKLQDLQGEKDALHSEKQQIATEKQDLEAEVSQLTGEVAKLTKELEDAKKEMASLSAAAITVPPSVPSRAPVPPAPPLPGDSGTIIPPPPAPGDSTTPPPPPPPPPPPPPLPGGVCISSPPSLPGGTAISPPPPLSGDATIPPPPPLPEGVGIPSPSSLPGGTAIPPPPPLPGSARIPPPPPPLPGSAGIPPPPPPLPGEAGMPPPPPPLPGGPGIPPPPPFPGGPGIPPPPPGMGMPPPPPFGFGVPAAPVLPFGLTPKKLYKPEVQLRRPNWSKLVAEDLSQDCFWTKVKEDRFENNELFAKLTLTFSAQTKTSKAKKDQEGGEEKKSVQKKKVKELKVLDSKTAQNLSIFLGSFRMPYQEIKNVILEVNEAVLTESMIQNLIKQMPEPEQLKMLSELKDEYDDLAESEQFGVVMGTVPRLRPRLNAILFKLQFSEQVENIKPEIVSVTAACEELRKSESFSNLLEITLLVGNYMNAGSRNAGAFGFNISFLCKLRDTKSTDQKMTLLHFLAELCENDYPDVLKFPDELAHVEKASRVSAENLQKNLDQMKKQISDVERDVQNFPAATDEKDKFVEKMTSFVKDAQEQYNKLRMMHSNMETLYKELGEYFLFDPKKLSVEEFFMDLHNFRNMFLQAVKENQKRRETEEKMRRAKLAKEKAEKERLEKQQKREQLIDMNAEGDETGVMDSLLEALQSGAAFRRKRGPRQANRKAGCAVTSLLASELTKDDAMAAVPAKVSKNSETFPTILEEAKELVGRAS
inactive: [1] 0.03 | [2] 0 | [3] -0.003 | [4] -0.018 | [5] -0.013 | [6] 0.003 | [7] 0.051 | [8] 0.005 | [9] 0.006 | [10] -0.001 | [11] -0.007 | [12] 0.014 | [13] 0.004 | [14] 0.06 | [15] -0.006 | [16] -0.063 | [17] 0.004 | [18] -0.003 | [19] -0.001 | [20] -0.021

CYP51A1 (UniProt Q16850)
Chain of UniProt Q16850 (Q16850 whole entry, looked up): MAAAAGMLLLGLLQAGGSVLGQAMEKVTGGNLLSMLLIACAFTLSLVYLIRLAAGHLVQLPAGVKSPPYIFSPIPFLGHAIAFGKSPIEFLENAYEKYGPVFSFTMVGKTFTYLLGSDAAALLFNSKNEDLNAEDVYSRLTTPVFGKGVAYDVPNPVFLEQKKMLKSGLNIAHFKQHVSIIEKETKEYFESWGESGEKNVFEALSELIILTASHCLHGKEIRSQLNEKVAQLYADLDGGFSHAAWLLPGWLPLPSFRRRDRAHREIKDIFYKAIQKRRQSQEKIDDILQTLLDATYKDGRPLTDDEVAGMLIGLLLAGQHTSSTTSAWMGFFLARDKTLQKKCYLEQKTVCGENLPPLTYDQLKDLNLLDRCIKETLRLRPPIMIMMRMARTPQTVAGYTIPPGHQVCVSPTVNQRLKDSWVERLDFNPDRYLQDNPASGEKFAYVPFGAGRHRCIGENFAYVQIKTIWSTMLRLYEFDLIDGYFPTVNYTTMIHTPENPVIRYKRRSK
inactive: [1] -0.017 | [2] 0.007 | [3] 0.005 | [4] -0.001 | [5] 0.023 | [6] -0.019 | [7] 0.09 | [8] 0.019 | [9] 0.053 | [10] 0 | [11] 0.105 | [12] 0.024 | [13] 0.023 | [14] -0.036 | [15] -0.065 | [17] 0 | [18] 0.089 | [20] 0.045
active: [16] 0.447 | [19] 0.385

DDA1 (UniProt Q9BW61)
inactive: [1] 0.024 | [2] -0.002 | [3] 0.015 | [4] -0.004 | [5] 0.031 | [6] 0.013 | [7] 0.021 | [8] -0.024 | [9] -0.003 | [10] -0.034 | [11] 0.011 | [12] -0.025 | [13] 0.025 | [14] -0.013 | [15] -0.013 | [16] -0.019 | [17] -0.037 | [18] 0.013 | [19] 0.011 | [20] -0.062

DNAJC5 (UniProt Q9H3Z4)
Chain of UniProt Q9H3Z4 (Q9H3Z4 whole entry, looked up): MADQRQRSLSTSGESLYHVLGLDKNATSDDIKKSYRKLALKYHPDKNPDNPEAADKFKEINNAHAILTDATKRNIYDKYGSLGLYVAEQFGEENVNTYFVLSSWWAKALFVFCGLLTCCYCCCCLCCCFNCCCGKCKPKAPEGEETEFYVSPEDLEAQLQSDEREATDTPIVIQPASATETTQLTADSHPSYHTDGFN
active: [14] -0.377 | [20] 0.334
inactive: [1] -0.216 | [2] 0.062 | [3] 0.019 | [4] 0.011 | [5] 0.054 | [6] 0.016 | [7] -0.057 | [8] -0.119 | [9] 0.019 | [10] -0.039 | [11] -0.021 | [12] 0.075 | [13] 0.007 | [15] -0.041 | [16] 0.161 | [17] -0.054 | [18] 0.023 | [19] -0.144

COX20 isoform 2 (UniProt Q5RI15)
Chain of UniProt Q5RI15 (Q5RI15 whole entry, looked up): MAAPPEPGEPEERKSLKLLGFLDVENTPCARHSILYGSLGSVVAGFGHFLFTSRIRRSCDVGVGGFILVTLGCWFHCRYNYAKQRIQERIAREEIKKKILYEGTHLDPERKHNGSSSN
active: [14] 0.455
inactive: [1] 0.102 | [2] -0.012 | [3] 0.01 | [4] -0.007 | [5] 0.06 | [6] -0.103 | [7] 0.022 | [8] 0.001 | [9] -0.033 | [10] -0.009 | [11] 0.016 | [12] 0.186 | [13] 0.054 | [15] -0.007 | [16] -0.144 | [17] -0.053 | [18] -0.036 | [19] 0.144 | [20] -0.273

CSNK1E (UniProt P49674)
Chain of UniProt P49674 (P49674 whole entry, looked up): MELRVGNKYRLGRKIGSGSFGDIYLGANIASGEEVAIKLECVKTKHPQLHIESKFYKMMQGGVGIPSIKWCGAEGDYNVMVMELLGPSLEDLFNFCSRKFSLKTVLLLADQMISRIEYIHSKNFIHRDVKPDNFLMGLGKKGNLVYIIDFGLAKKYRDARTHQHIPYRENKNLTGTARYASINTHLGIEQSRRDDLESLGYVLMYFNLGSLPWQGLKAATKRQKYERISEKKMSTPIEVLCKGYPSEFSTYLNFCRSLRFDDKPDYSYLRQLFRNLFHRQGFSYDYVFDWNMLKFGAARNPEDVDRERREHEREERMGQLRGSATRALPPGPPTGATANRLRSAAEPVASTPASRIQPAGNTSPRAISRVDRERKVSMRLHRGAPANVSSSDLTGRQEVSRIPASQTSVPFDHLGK
inactive: [1] 0.021 | [2] -0.159 | [3] 0.129 | [4] -0.017 | [5] 0.093 | [6] -0.032 | [7] 0.028 | [8] -0.034 | [9] 0.048 | [10] 0.012 | [11] -0.026 | [12] 0.103 | [13] 0.004 | [14] 0.135 | [15] -0.016 | [16] -0.134 | [17] -0.065 | [18] 0.003 | [19] -0.024 | [20] -0.061

DOCK7 (UniProt Q96N67)
inactive: [1] 0.007 | [2] -0.238 | [3] 0.006 | [4] -0.014 | [5] -0.035 | [6] 0.006 | [7] 0.038 | [8] 0.032 | [9] 0.026 | [10] 0.017 | [11] -0.003 | [12] -0.016 | [13] -0.022 | [14] -0.107 | [15] -0.004 | [16] -0.103 | [17] 0.047 | [18] 0.012 | [19] -0.032 | [20] 0.102

COQ8A (UniProt Q8NI60)
Chain of UniProt Q8NI60 (Q8NI60 whole entry, looked up): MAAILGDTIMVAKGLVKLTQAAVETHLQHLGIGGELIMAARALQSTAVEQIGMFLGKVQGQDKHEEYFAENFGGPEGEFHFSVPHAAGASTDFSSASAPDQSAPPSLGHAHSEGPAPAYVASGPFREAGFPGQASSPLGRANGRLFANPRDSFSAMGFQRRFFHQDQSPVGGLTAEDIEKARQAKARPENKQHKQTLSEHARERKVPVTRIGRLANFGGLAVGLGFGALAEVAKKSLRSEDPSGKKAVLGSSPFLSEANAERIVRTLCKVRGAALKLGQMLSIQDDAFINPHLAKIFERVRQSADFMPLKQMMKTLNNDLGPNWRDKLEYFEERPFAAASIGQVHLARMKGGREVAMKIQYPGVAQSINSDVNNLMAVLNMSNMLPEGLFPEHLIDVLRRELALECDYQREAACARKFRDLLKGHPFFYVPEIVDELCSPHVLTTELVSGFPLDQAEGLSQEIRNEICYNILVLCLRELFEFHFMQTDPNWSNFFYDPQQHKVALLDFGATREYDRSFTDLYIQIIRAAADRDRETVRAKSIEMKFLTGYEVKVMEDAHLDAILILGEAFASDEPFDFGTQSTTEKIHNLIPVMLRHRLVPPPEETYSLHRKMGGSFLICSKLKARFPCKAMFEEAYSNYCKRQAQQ
inactive: [1] 0.051 | [2] -0.06 | [3] 0.384 | [4] 0 | [5] 0.079 | [6] 0.145 | [7] -0.009 | [8] -0.023 | [9] 0.009 | [10] 0.447 | [11] 0.004 | [12] 0.025 | [13] 0.106 | [14] -0.078 | [15] -0.095 | [16] 0.126 | [17] 0.023 | [18] -0.059 | [19] 0.041 | [20] -0.042

CNST (UniProt Q6PJW8)
inactive: [1] 0 | [2] -0.055 | [3] 0.043 | [4] 0.041 | [5] -0.027 | [6] 0.03 | [7] -0.096 | [8] -0.031 | [9] 0.024 | [10] 0.002 | [11] 0.005 | [12] 0 | [13] 0.031 | [14] -0.022 | [15] -0.007 | [16] 0.033 | [17] 0.019 | [18] 0.005 | [19] 0.033 | [20] 0.025

DCP2 (UniProt Q8IU60)
inactive: [1] 0.023 | [2] -0.195 | [3] -0.013 | [4] -0.045 | [5] 0 | [6] 0 | [7] -0.117 | [8] -0.02 | [9] 0 | [10] 0.041 | [11] -0.027 | [12] 0.011 | [13] 0.038 | [14] 0.021 | [15] -0.011 | [16] -0.148 | [17] 0.018 | [18] 0.01 | [19] -0.062 | [20] -0.041

CYCS (UniProt P99999)
inactive: [1] -0.003 | [2] 0.027 | [3] 0.009 | [4] 0.04 | [5] 0.018 | [6] -0.004 | [7] -0.04 | [8] -0.019 | [9] -0.002 | [10] 0.003 | [11] 0.015 | [12] -0.033 | [13] 0.036 | [14] -0.054 | [15] -0.039 | [16] 0.056 | [17] -0.004 | [18] -0.029 | [19] 0.06 | [20] -0.006

CNOT2 (UniProt Q9NZN8)
Chain of UniProt Q9NZN8 (Q9NZN8 whole entry, looked up): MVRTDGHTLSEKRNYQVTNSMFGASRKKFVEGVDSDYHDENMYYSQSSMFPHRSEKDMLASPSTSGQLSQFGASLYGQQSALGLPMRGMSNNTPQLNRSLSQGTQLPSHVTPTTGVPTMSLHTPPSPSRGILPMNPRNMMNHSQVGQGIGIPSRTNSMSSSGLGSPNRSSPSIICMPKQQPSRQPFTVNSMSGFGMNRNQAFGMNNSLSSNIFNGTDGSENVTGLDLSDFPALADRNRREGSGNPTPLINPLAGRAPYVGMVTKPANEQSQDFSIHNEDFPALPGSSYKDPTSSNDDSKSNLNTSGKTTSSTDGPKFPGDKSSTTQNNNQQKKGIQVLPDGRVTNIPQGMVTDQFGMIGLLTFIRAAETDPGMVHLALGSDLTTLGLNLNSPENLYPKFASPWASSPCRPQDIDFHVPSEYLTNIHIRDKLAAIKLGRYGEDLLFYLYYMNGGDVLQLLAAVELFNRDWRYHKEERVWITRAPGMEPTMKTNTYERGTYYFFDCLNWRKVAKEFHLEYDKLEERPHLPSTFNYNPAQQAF
inactive: [1] -0.003 | [2] -0.046 | [3] -0.002 | [4] 0.001 | [5] -0.027 | [6] -0.002 | [7] 0.013 | [8] -0.025 | [9] 0.008 | [10] 0.011 | [11] -0.027 | [12] -0.014 | [13] -0.023 | [14] 0.111 | [15] -0.008 | [16] -0.093 | [17] 0.001 | [18] -0.01 | [19] 0.024 | [20] -0.005

DARS (UniProt P14868)
Chain of UniProt P14868 (P14868 whole entry, looked up): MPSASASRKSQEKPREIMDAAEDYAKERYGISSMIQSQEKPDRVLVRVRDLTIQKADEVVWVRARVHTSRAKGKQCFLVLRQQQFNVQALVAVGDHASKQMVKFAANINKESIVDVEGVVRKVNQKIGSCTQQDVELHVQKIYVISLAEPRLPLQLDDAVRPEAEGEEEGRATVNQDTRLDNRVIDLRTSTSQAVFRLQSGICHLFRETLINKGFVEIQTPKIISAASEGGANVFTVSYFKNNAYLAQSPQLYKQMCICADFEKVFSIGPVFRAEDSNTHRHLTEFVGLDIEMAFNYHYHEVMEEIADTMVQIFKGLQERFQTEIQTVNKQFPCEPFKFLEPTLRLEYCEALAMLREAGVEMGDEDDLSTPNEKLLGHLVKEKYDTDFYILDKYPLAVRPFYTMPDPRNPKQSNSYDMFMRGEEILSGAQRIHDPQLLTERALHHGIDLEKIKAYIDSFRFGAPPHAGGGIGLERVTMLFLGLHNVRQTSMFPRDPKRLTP
inactive: [1] 0.012 | [2] -0.119 | [3] -0.012 | [4] 0.012 | [5] -0.061 | [6] 0.028 | [7] 0.049 | [8] 0.038 | [9] 0.003 | [10] -0.014 | [11] 0.002 | [12] 0 | [13] -0.033 | [14] -0.036 | [15] 0 | [16] -0.081 | [17] 0.011 | [18] 0.015 | [19] -0.011 | [20] 0.008

DNAJC1 (UniProt Q96KC8)
Chain of UniProt Q96KC8 (Q96KC8 whole entry, looked up): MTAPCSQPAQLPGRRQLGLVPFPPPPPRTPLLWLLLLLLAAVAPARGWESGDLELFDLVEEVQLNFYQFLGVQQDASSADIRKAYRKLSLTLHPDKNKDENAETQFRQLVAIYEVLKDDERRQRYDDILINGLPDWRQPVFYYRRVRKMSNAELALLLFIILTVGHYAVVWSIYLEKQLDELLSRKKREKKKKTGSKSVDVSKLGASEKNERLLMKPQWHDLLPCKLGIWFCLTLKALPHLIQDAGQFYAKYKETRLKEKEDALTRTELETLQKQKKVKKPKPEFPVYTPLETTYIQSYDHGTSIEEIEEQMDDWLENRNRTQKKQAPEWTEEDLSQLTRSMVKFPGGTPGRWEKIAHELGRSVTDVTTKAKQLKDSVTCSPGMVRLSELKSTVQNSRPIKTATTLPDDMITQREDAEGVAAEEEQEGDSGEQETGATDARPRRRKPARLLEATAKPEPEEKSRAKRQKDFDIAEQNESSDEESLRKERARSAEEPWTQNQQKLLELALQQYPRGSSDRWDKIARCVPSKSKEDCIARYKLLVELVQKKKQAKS
active: [16] -0.262
inactive: [1] 0.016 | [2] -0.053 | [3] 0.013 | [4] 0.06 | [5] -0.059 | [6] 0.056 | [7] -0.257 | [8] 0.038 | [9] -0.104 | [10] 0.041 | [11] -0.057 | [12] 0.013 | [13] -0.086 | [14] 0.033 | [15] -0.046 | [17] 0.019 | [18] -0.117 | [19] 0.001 | [20] -0.064

DMXL1 (UniProt Q9Y485)
inactive: [1] 0.01 | [2] -0.014 | [3] 0.019 | [4] 0.024 | [5] 0.012 | [6] 0.055 | [7] -0.015 | [8] -0.031 | [9] 0.009 | [10] 0.038 | [11] -0.003 | [12] -0.014 | [13] -0.021 | [14] 0.001 | [15] 0.007 | [16] -0.028 | [17] 0.002 | [18] 0.039 | [19] -0.01 | [20] 0.026

CMTM3 (UniProt Q96MX0)
Chain of UniProt Q96MX0 (Q96MX0 whole entry, looked up): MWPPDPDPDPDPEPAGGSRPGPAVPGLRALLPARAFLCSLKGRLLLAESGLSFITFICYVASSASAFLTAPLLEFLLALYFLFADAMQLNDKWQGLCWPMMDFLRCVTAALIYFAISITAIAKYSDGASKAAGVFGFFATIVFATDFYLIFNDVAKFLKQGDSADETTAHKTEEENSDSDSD
inactive: [1] -0.007 | [2] -0.231 | [3] 0.04 | [4] -0.022 | [5] 0.061 | [6] -0.011 | [7] 0.064 | [8] -0.099 | [9] -0.036 | [10] -0.123 | [11] -0.027 | [12] 0.029 | [13] -0.069 | [14] 0.023 | [15] -0.052 | [16] 0.016 | [17] 0.042 | [18] 0.025 | [19] -0.057 | [20] -0.059
